Results taken from PubChem BioAssay AID1851 (National Center for Advancing Translational Sciences (NCATS), 2009).
The campaign covered roughly 16,000 compounds. About 5,700 (36%) were called active. Not shown: some 24% with an inconclusive outcome. The call rests on the fitted dose curve; in most records, active means well fitted curve in the direction sought with a large enough effect; inconclusive means small, poorly fitted or top-dose-only effect, or effect the other way; inactive means no such curve, though single readings can be large or run the other way. The list shows a part of the results.

Target: Cytochrome P450 1A2 (Homo sapiens) (UniProt P05177)
Assay: Cytochrome panel assay with activity outcomes
Settings: recombinant CYP, pro-luciferin dealkylation, luminescence, p450-cyp1a2; series mostly up to 57.1 µM; activity, negative = inhibition: at the top concentration
On the % scale 0 is the no-effect control and ±100 the full control effect.

Chain of Cytochrome P450 1A2 (Homo sapiens) (P05177 whole entry, looked up): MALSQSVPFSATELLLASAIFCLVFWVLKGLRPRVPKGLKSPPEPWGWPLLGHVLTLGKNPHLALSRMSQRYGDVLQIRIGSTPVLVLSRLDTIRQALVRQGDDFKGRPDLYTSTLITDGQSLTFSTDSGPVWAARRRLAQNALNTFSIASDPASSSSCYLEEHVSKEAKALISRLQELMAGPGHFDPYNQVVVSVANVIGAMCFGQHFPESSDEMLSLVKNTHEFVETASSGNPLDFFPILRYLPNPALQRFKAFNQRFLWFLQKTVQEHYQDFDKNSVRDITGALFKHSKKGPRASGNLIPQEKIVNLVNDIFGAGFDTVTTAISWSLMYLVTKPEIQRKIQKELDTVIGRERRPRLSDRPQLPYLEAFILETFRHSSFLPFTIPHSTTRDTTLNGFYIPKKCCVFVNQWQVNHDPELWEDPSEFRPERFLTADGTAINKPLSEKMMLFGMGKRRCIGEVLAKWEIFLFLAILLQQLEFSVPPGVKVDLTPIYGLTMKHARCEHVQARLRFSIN

SMILES	AC50	activity, negative = inhibition
O=C(Nc1nc(-c2ccccc2)cs1)c1cccc([N+](=O)[O-])c1	1.41 µM (active)	–
COC(=O)c1ccc(C(NC(=O)c2ccco2)[C@]2(C)C[C@H]2C2CCCCC2)cc1 (stereo partly specified)	–	-13.3% (inactive)
O=C(NCCO[N+](=O)[O-])c1cccnc1	–	-19.7% (inactive)
Cc1ccc(S(=O)(=O)O[C@@H]2[C@H]([C@@H]3COC(C)(C)O3)O[C@H]3OC(C)(C)O[C@@H]32)cc1	–	-15.9% [at 11.4 µM] (inactive)
O=C(N/N=C/c1ccc([N+](=O)[O-])o1)c1cc(-c2ccncc2)nc2ccccc12	15.8 µM (active)	–
OCCNc1nc(SCc2ccccc2)nc2sc3c(c12)CCC3	1 µM (active)	–
CN(C)CCCn1c2c3ccccc3ccc2c2oc(=O)c3ccccc3c21	0.316 µM (active)	–
Cc1c2c(nc3ccccc13)-c1cccc(=O)n1C2	0.1 µM (active)	–
Cc1cccc(NC(=O)c2ccc([N+](=O)[O-])o2)n1	5.01 µM (active)	–
COc1ncc2nc(-c3cn(C)c4ccccc34)c(=O)n(CCC#N)c2n1	5.01 µM (active)	–
C[C@@]1(C(NC(=O)c2ccc(-c3ccccc3)cc2)c2ccc(Cl)cc2)C[C@H]1C1CCCCC1 (stereo partly specified)	–	-17.1% (inactive)
Cc1cc(C)nc(SCC(=O)N/N=C\c2sccc2C)n1	12.6 µM (active)	–
NNC(=O)CCc1ccc2ccc3ccccc3c2c1	0.0316 µM (active)	–
O=C(O)CCSCc1ccccc1	–	-20.7% [at 11.4 µM] (inactive)
COc1ccc(S(=O)(=O)N2CCN(CC(=O)Nc3cc(OC)cc(OC)c3)CC2)cc1	22.4 µM (active)	–
CC1=c2c(oc3cc(O)c(Nc4c(C)cc(O)cc4O)c(C)c23)=CC(=O)C1=Nc1c(C)cc(O)cc1O	3.16 µM (active)	–
CC1(C)O[C@@H]2O[C@H]([C@@H]3COC(C)(C)O3)[C@H](N)[C@H]2O1	–	8.69% [at 2.29 µM] (inactive)
CC(=O)Oc1cc(C(C)C)c(OCCN(C)C)cc1C	3.16 µM (active)	–
O=c1ccn(-c2cccc(C(F)(F)F)c2)nc1-c1ccn(-c2ccccc2F)n1	5.62 µM (active)	–
Cc1ccc(CS(=O)(=O)CCC(=O)NCCCN2CCCC2=O)cc1	–	-15.9% (inactive)
CC(C)CO/N=C1/C[C@@H](O)[C@@H](O)[C@@H]2[C@@H]3C(=O)N(Cc4ccc5c(c4)OCO5)C(=O)[C@H]3CC[C@H]12	–	2.96% [at 11.4 µM] (inactive)
CCOC(=O)C1=C(O)C(Nc2nccs2)(C(F)(F)F)N=C1C (stereo unspecified)	–	-21% (inactive)
COc1ccc(CNC(C)(C)C)cc1Cl	–	4.33% (inactive)
COc1ccc(C(NC(=O)c2ccc(-c3ccccc3)cc2)c2ccccc2)cc1 (stereo unspecified)	–	-2.05% (inactive)
CON1C(=O)C(=O)N(OC)C(C)(C)C1C (stereo unspecified)	–	-4.35% (inactive)
Cc1cccc2c1Oc1ccccc1[C@@H]2NC(=O)c1ccc([N+](=O)[O-])cc1	1 µM (active)	–
